For 22 molecules, Potency and activity, negative = inhibition results are on record in PubChem BioAssay (NCATS).

Assay [1] in a line: qHTS for Inhibitors of Plasmodium falciparum (DD2) proliferation (AID 504314).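 Note: parasite DNA measured by SYBR Green fluorescence after red cell lysis; plate controls were DMSO vehicle for no effect and artemisinin wells for full effect.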 The procedure, abridged:
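SYBR Green DNA-fluorescence growth assay: infected RBCs at 0.3% parasitemia, 2.5% hematocrit, 72 h compound exposure, 37C, 5% CO2; overnight lysis with dye at RT; normalized to 0.29 uM artemisinin and vehicle.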
On the technique in general: In qHTS, concentration-response curves come from the screen itself.

The nature of assay [2]: qHTS for Inhibitors of Plasmodium falciparum (GB4) proliferation (AID 504315). Note: nearly all actives have a fitted effect of over 50% in size. Note: potency is the fitted concentration of half-maximal effect. The procedure, abridged:
(§1)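 Parasite growth measured as SYBR Green DNA fluorescence (ex 485, em 535 nm) after overnight lysis following 72 h culture at 37 °C, 0.3% parasitemia, 2.5% hematocrit. Values normalized against DMSO and 0.29 uM artemisinin controls, with plate-stack correction.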

Assay [3] in a line: qHTS for Inhibitors of Plasmodium falciparum (7G8) proliferation (AID 504316). Note: nearly all actives have a fitted effect of over 65% in size. Note: potency is the fitted concentration of half-maximal effect. The procedure, abridged:
as §1

The nature of assay [4]: qHTS for Inhibitors of Plasmodium falciparum (HB3) proliferation (AID 504318). Note: nearly all actives have a fitted effect of over 60% in size. Note: potency is the fitted concentration of half-maximal effect. The procedure, abridged: as §1
A short description of assay [5]: qHTS for Inhibitors of Plasmodium falciparum (CP250) proliferation (AID 504320). Note: potency is the fitted concentration of half-maximal effect. The procedure, abridged:
as §1

Assay [6] deals with Glucocorticoid receptor (Homo sapiens) (UniProt P04150). Description: GR-GFP Redistribution (AID 450;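 active = compounds whose dose series gives a full or clear partial fitted curve of increased nuclear translocation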; note: potency is the fitted concentration of half-maximal effect). As to conditions: U2OS GR-GFP nuclear translocation, laser cytometry, 2 h.
Sequence of Glucocorticoid receptor (Homo sapiens) (P04150 whole entry, looked up): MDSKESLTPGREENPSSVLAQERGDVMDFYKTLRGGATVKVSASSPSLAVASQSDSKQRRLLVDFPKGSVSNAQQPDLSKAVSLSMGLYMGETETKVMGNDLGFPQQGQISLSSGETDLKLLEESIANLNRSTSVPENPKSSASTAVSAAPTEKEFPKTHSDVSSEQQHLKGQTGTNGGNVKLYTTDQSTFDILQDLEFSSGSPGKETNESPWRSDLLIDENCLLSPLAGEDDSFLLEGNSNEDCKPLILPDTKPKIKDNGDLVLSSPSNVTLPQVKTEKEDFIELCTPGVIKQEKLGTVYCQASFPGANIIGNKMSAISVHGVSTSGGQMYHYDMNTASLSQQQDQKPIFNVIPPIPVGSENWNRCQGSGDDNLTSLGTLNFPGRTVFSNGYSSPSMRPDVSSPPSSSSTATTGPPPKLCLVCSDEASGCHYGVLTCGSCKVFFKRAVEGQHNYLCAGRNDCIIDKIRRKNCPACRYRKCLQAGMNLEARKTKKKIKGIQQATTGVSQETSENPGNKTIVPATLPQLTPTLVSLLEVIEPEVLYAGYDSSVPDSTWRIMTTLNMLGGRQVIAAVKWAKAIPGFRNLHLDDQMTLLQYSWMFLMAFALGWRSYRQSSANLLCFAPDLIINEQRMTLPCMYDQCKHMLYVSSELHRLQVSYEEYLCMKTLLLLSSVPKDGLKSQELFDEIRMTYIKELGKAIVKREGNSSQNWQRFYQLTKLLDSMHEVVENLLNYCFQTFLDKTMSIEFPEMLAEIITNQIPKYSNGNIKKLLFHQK
Assay [7] has the same target. Description: GR-EFC Redistribution (AID 451; calls by dose curve; note: potency is the fitted concentration of half-maximal effect). The settings on record: CHO-K1 GR-EFC translocation, beta-gal luminescence, 2 h. The procedure, abridged:
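CHO-K1 cells stably expressing nuclear-localized β-gal enzyme acceptor and GR fused C-terminally to the enzyme donor fragment; ligand-driven nuclear translocation restores β-gal by complementation. Compounds titrated up to 46 uM final, 2 h at 37 °C; luminescence read.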

For assay [8], the target named is Cytochrome P450 3A4 (Homo sapiens) (UniProt P08684). Description: qHTS Assay for Inhibitors and Substrates of Cytochrome P450 3A4 (AID 884). Note: potency is the fitted concentration of half-maximal effect; nearly all actives have a fitted effect of over 50% in size. The procedure, abridged:
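Luminescent readout of luciferin produced by CYP3A4 (20 nM) dealkylation of Luciferin-PPXE, 25 uM (its KM). NADPH-driven reaction ran 60 min at RT after 10 min compound preincubation; data scaled to 57 uM ketoconazole as 100% inhibition.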

For assay [9] the target is unchanged. In words: qHTS Assay for Activators of Cytochrome P450 3A4 (AID 885). Note: nearly all actives have a fitted effect of over 65% in size. The procedure, abridged: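 Activators are scored by enhanced luminescence from CYP3A4 conversion of luciferin-PPXE (25uM, equal to KM) to luciferin, after 60 min at RT with an NADPH-regenerating system.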
The target of assay [10] is Cytochrome P450 2D6 (Homo sapiens) (UniProt P10635). In words: qHTS Assay for Inhibitors and Substrates of Cytochrome P450 2D6 (AID 891). Note: potency is the fitted concentration of half-maximal effect; nearly all actives have a fitted effect of over 60% in size. The procedure, abridged:
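Luminescent read-out of luciferin formed by 5 nM human CYP2D6 demethylating 30 uM Luciferin-ME EGE (Km level) over 60 min at room temperature after NADPH regeneration addition. Data normalized to full inhibition by 1.43 uM quinidine.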

For assay [11], the target named is Ubiquitin carboxyl-terminal hydrolase 1 (Homo sapiens) (UniProt O94782). Description: Inhibitors of USP1/UAF1: Pilot qHTS (AID 504865).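 Note: rhodamine fluorescence freed from ubiquitin-rhodamine substrate followed over time; top concentration of the series differs between compounds; % is set by controls: 0 for no effect and ±100 for the full control effect; nearly all actives have a fitted effect of over 35% in size.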 The procedure, abridged:
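Kinetic fluorescence assay: 1nM USP1/UAF1, 15 min compound preincubation, then 150nM Ub-Rho; 480/540 nm.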

Assay [12] addresses DNA dC->dU-editing enzyme APOBEC-3G (Homo sapiens) (UniProt Q9HC16). In words: qHTS for inhibitors of Vif-A3G interactions: Validation (AID 588379). Note: 0% is about no effect. The procedure, abridged: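 Yellow fluorescence (Ex 488, Em 500-530) of Vif-coexpressing HeLa A3G-eYFP cells, scanned by Acumen cytometer, reports blocked A3G degradation. Cells plated at 700/well overnight at 37 deg C before compound addition, then a further overnight compound incubation at 37 deg C.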

Several values for one entry are separate records, joined by “and”; a condition that tells them apart may be missing. Equal entries are not always repeated. Inconclusive results are not listed. Where a structure was tested more than once in an assay, its records may differ in their call. Activity calls are given as the source filed them. Unless noted, calls come from the whole dose curve; as a rule, active = well fitted curve in the direction sought with a large enough effect; inconclusive = small, poorly fitted or top-dose-only effect, or another doubt; inactive = no such curve, though single readings can be large; an effect the other way counts as inactive or inconclusive.

Sequence of Cytochrome P450 3A4 (Homo sapiens) (P08684 whole entry, looked up): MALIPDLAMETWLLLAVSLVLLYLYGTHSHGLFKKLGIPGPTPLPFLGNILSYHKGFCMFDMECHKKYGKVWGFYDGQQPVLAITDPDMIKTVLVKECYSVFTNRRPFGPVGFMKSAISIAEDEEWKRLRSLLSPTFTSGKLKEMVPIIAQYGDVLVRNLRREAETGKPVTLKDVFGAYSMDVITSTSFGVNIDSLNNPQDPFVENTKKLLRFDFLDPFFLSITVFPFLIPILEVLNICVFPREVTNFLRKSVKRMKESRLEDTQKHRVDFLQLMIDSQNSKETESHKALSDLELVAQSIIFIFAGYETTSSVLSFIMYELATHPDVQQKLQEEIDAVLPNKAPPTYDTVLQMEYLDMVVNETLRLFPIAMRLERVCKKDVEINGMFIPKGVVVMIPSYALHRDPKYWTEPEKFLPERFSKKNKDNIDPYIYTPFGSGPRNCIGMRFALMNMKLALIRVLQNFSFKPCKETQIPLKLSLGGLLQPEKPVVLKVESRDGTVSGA
Sequence of DNA dC->dU-editing enzyme APOBEC-3G (Homo sapiens) (Q9HC16 whole entry, looked up): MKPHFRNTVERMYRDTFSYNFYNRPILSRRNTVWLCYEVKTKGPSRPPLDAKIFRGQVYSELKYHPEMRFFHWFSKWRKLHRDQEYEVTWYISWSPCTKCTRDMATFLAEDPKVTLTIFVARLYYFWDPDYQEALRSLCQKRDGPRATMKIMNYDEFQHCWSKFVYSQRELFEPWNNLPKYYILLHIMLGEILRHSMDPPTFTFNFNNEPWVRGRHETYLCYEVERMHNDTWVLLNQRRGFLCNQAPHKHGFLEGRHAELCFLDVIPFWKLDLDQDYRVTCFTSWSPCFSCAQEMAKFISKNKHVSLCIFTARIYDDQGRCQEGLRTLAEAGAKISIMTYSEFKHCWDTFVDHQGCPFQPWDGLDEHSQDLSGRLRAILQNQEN
Sequence of Ubiquitin carboxyl-terminal hydrolase 1 (Homo sapiens) (O94782 whole entry, looked up): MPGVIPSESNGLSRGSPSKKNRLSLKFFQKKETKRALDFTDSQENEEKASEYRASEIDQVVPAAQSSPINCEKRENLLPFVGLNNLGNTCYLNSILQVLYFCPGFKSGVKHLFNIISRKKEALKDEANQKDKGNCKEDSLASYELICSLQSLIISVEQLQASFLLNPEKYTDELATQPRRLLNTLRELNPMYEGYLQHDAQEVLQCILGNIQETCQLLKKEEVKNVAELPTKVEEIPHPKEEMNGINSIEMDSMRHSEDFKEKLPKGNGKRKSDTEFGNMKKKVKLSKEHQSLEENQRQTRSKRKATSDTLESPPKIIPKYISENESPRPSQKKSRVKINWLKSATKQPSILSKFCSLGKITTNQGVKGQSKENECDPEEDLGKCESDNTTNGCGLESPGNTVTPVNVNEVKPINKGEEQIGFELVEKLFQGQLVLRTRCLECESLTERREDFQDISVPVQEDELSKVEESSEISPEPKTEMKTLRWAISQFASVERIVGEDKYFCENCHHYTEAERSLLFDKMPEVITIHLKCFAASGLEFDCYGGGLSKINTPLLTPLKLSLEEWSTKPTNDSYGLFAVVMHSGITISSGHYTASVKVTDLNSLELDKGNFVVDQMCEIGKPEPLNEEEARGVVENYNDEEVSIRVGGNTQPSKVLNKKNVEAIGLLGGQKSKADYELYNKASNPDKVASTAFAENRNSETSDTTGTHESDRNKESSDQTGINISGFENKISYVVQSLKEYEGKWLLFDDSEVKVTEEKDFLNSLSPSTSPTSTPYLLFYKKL
Sequence of Cytochrome P450 2D6 (Homo sapiens) (P10635 whole entry, looked up): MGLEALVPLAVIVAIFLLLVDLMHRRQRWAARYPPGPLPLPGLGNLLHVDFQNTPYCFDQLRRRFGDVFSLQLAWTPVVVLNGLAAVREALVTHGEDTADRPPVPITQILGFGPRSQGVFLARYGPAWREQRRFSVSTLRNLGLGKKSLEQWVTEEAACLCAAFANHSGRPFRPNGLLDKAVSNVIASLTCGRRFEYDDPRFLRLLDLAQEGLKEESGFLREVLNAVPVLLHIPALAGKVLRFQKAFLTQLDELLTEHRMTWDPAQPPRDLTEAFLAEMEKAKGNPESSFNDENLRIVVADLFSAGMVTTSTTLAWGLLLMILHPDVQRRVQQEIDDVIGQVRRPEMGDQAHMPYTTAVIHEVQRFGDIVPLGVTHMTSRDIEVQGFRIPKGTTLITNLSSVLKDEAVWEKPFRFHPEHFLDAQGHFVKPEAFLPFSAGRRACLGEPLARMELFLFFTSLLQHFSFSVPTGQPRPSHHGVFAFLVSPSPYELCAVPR

`CCN1C(=NCc2ccc3c(c2)OCO3)N[C@@H](c2ccccc2)[C@H](C(=O)OC)[C@H]1C`: the Potency result in assay [1], in assay [2], in [3], in [4] and in [5] was “inactive” in each case.
In the case of `CC#CCN1c2ccccc2[C@]23CCC(=O)N(Cc4cccc(C(F)(F)F)c4)C2=NC(C(=O)OC)=C(C(=O)OC)[C@H]13`, the Potency result in assay [1], in assay [2], in assay [3], in assay [4] and in assay [5] was “inactive” each time.
Take `C[C@@H]1CC[C@H]2C(=O)N(Cc3cccc([N+](=O)[O-])c3)C[C@@H](O)CN2[C@@H]1c1ccc(Br)cc1`: the Potency result in [1] and in assay [2] was “inactive” throughout.
Consider `O=C1Nc2cccc(Br)c2[C@@]12O[C@H](COc1ccccc1)CC1=CCCC12` (some centres undefined), for which the Potency entry in assay [1], in assay [2], in assay [3], in assay [4] and in assay [5] was “inactive” in each case.
In the case of `C#CCCOC(=O)N1C2=NC(C(=O)OC)=C(C(=O)OC)[C@@H]3N(CC=C)c4ccccc4[C@]23C[C@H]1C(=O)OC`, the activity, negative = inhibition in assay [1] is 5.23% [at 1.12 µM] (inactive). Besides, the Potency entry in assay [2], in [3], in [4] and in assay [5] was “inactive” each time.
Take `C#CCCOC(=O)N1C2=NC(C(=O)OC)=C(C(=O)OC)[C@@H]3Nc4ccccc4[C@]23C[C@H]1C(=O)OC`: the Potency result in [1], in assay [2], in assay [3], in [4] and in assay [5] was “inactive” in each case.
As to `O=C1OCCC=C1C(O)CCc1ccccc1` (centres undefined), the Potency entry in assay [1], in assay [2], in assay [3] and in [4] was “inactive” in each case.
As to `CCN1C(=O)[C@@H]2[C@H]3[C@H](O)[C@H](O)CC(=NO[C@H](C)c4cn([C@@H]5COC[C@@H]5O)nn4)[C@@H]3CC[C@H]2C1=O`, the Potency entry in assay [1], in assay [2], in [3], in assay [4] and in assay [5] was “inactive” in each case.
In the case of `CCOC(=O)CN1C(=O)[C@]2(O[C@H](C)CC3=CCCC32)c2c(Br)cccc21` (some centres undefined), the Potency result in assay [1], in assay [2] and in assay [3] was “inactive” each time.
With `COc1ccc2c(c1)O[C@@H](c1ccc3c(c1)OCO3)[C@H](OC(=O)Nc1ccc(OC(F)F)cc1)C2=O`, the Potency result in assay [1], in assay [2], in [3], in [4] and in assay [5] was “inactive” throughout.
For `Cc1ccccc1Nc1oc(-c2ccccc2)nc1CCc1ccccc1`, the Potency entry in assay [1] was “inactive”. Further, the Potency result is “inactive and 1.51 µM (active)” in assay [2]; “inactive and 1.69 µM (active)” in assay [3]; “inactive and 1.69 µM (active)” in assay [4]; “inactive and 1.51 µM (active)” in assay [5].
For the molecule `CCN1C(=O)NC(c2cccs2)C(C(C)=O)=C1C` (centres undefined), the Potency result in assay [1], in [2], in [3], in [4] and in assay [5] was “inactive” throughout.
On to `C=C1C2c3ccccc3C(CC2(C)O[Si](C)(C)C)N1C(=O)OC` (centres undefined), for which the Potency result in assay [1], in [2], in assay [3], in assay [4] and in assay [5] was “inactive” throughout.
As to `COC(=O)[C@@]1(C=C2c3ccc(OC)cc3[C@@H](OC)[C@@H]2C)[C@@H]2C=CC[C@@H]21`, the Potency result in assay [1], in assay [2], in assay [3], in assay [4] and in assay [5] was “inactive” each time.
Consider `CC1(OC(=O)C2CCCC2)C(=O)C=C2C=C3CCCN3C=C2C1=O` (centres undefined), for which the activity, negative = inhibition in assay [1] was 0.418% [at 1.12 µM] (inactive). Besides, the Potency result in assay [2], in [3], in [4] and in assay [5] was “inactive” in each case.
On to `O=C(NN=C1C[C@@H](O)[C@H](O)[C@H]2[C@@H]3C(=O)N(c4cccc(Oc5ccccc5)c4)C(=O)[C@@H]3CC[C@H]12)OCc1ccccc1`, for which the Potency result in [1], in assay [2], in assay [3], in assay [4] and in assay [5] was “inactive” throughout.
On to `COC(=O)C1=C[C@@]2(c3ccc(F)cc3[C@@H](OC)[C@@H]2C)[C@@H]2C=C[C@H]1C2`, for which the Potency entry in assay [1], in assay [2] and in [3] was “inactive” throughout.
Turning to `C=CC[C@@]1(C(=O)OC)C=C[C@@H](C)[C@H](c2ccccc2Br)N1C(=O)C(F)(F)F`, the Potency entry in assay [1], in assay [2], in assay [3], in [4] and in assay [5] was “inactive” in each case.
For `CC(=O)OC[C@H]1O[C@H](CCON=C(C)CCC(=O)OC[C@H]2O[C@H](C#Cc3ccccc3)C=C[C@H]2Oc2ccc(C)cc2)C=C[C@H]1OC(C)=O`, the Potency result in assay [1], in [2], in assay [3], in [4] and in assay [5] was “inactive” each time.
As to `O=C(NCCCN1CCCCCC1)[C@@H](c1ccccc1)C1CCCCC1`, the Potency was > 46 µM (inactive) in assay [6], > 46 µM (inactive) in assay [7], 3.98 µM (active) in [8] and 0.631 µM (active) in assay [10]. The Potency entry in assay [9], in assay [11] and in [12] was “inactive” each time.
Regarding `C[C@H]1Cc2c(-c3ccccc3)nc3c(c2CO1)CN(C(=O)c1cccnc1)CC3`, the Potency result in [1], in assay [2], in assay [3], in assay [4] and in [5] was “inactive” in each case.
Turning to `COC(=O)CC=C1c2ccc(F)cc2[C@@H](OC)[C@@H]1C`, the Potency result in [1], in assay [2], in assay [3], in [4] and in assay [5] was “inactive” each time.
